Among the data in ChEMBL document CHEMBL4513216, “Probing the Open Global Health Chemical Diversity Library for Multistage-Active Starting Points for Next-Generation Antimalarials” (ACS Infect Dis, 2020) are INHIBITION values, retold here.

Out of some 69,000 compounds screened, about 8,600 (12%) showed an effect of 50% or more. Only a selection was taken, and strong results are over-represented in it overall.

In this experiment the test system is Plasmodium berghei. The experiment is described as follows: Screen against P. berghei liver stage (PbLuc), transformed with Luciferase, at 10uM. The conditions noted are these: tested at 10 uM. The format is functional, HepG2.
As for `CC(=O)N1CC(C)CN(C(=O)c2cscn2)c2ccccc21` (stereo not drawn), the INHIBITION worked out at -5.26%.
Next, `O=C(Cn1cc(-c2ccccc2)ncc1=O)Nc1nccs1`: -13.6%; `O=C(COc1ccc(-n2cccn2)nn1)NC1CCCCC1`: -10.6%.
Next, `Cc1ccc(CN2C[C@@H]3C[C@H](C(=O)NCc4cccnc4)[C@H](C2)O3)cc1`: 42.3%; `COCCN(Cc1ccoc1)C(=O)c1c(F)cccc1F`: -6.42%; `Cc1cc(=O)[nH]c(-n2nc(C)c(CCC(=O)Nc3nc(C)cs3)c2C)n1`: 68.2%.
Next, `NC(=O)c1ccc(CN2CCCC(O)C2)cc1` (stereo not drawn): -6.32%; `COc1ccc(-c2nc(CN3CC(n4cc(C)cn4)C3)no2)cc1`: 90.1%; `CCC/C=C/c1ccc(CN2CCN(C)CC2)cn1`: -13.2%.
Regarding `c1cncc(COCC2CN(Cc3ccco3)Cc3nccn3C2)c1` (stereo not drawn), the INHIBITION stood at -6.39%.
As for `Cc1ccc(-n2nc3n(c2=O)CCN(C(=O)c2ccc(Cl)cc2)C3)cc1`, the INHIBITION is given as 15.9%.
As to `CCN(CC1CCCO1)C(=O)Nc1cc(C(N)=O)ccc1OC` (stereo not drawn), the INHIBITION came out at 2.3%.
Under `CC(=O)N1CCC(Cc2cnc(-c3c(C)nn(C)c3C)cn2)C1` (stereo not drawn) stands 33.5%.
Turning to `CCN(CC1CN(CCc2ccccn2)CCO1)c1cccnn1` (stereo not drawn), the INHIBITION is recorded as -14.2%.
Regarding `CCNC(c1ccc(C(C)C)cc1)c1cccnc1` (stereo not drawn), the INHIBITION worked out at 8.64%.
Under `Cc1cnc(N2CCc3c(CN(C)Cc4ccco4)cncc3C2)nc1` stands 66.8%; under `COc1cccc2c1OCC(NCCCOc1cccnc1)C2` (stereo not drawn), 14%.
Under `COc1ccc(C)cc1CC(=O)NC(CC(=O)O)c1ccc(F)cc1` (stereo not drawn) stands 58.3%; under `CCc1ccc(C(=O)N2CCCn3nnc(Cn4cccn4)c3C2)cc1`, 52.3%.
Under `Cc1ccc(C)c(C(C)NC(=O)N2CCC(n3cncn3)CC2)c1` (stereo not drawn) stands -3.2%; under `Cc1cnn(-c2ccc(C(=O)N3CCN(C)CC3C)cc2)c1` (stereo not drawn), -15.3%.
Take `COc1ccc(CNc2c(C)cnc3c2c(=O)n(C)c(=O)n3C)cc1`: the INHIBITION was 9.79%.
Next, `CCCc1cc(NC2CCc3nc(C(C)C)nn3C2)n2ncnc2n1` (stereo not drawn): -5.65%; `OC(COc1ccc(F)cc1)CN1CCC(c2ccn[nH]2)CC1` (stereo not drawn): 37.9%; `Nc1nc(SCc2ccc3c(c2)OCO3)ns1`: -14.2%.
Next, `O=C(CN1CCCC1Cn1cncn1)Nc1cccnc1` (stereo not drawn): -9.86%; `COCc1noc(Cn2c(=O)[nH]c3ccccc32)n1`: 74%; `O=C(N[C@H]1CN[C@H]2CCCO[C@H]21)c1cscn1`: 1.81%.
Next, `O=C(c1cccnc1N1CCOC(c2ccc(F)cc2)C1)N1CCCC1` (stereo not drawn): 45.1%; `CS(=O)(=O)N1CC[C@H]2O[C@H](C(=O)NCc3cccnc3)CC[C@H]21`: 11.4%; `Cc1c(-c2cc(-c3cnn(C)c3C)n(CC(=O)NC3CC3)n2)cnn1C`: 45.4%.
For the compound `O=C(c1ccno1)N1CC[C@@H]2O[C@@H](COCCN3CCCC3)CC[C@@H]21`, the INHIBITION turned out to be 28.4%.
Under `Cc1c(Br)cccc1C(=O)NCCC1CCCNC1` (stereo not drawn) stands 28.6%; under `N#Cc1ccc(F)c(CN2CCCCC2Cn2cccn2)c1` (stereo not drawn), -36.1%.
Under `COCc1noc(CCNc2ncnc3c2CCNCC3)n1` stands -58%; under `CNC(=O)c1n[nH]c2c1C(c1cccc3c1OC(C)(C)C3)CC(=O)N2` (stereo not drawn), 50.1%; under `COc1ccc(CNC2CCC3(CCC(=O)N3)CC2)cc1` (stereo not drawn), 19.8%.
Consider `O=C(NCC1CCCO1)c1nc2c(s1)CCCN2CC1CC1` (stereo not drawn), for which the INHIBITION was determined as -14.2%.
Next, `Cc1nc2c(c(NC3CC3)n1)CCN(C(=O)CCO)CC2`: 56.7%; `OCCN1CCN(Cc2coc(-c3cccc(Cl)c3)n2)CC1`: 33.3%.
Under `Cc1c(C(=O)NCC(C)C)nnn1-c1cccc2c1CCN(C)C2` stands 56.1%; under `O=C(NCC1CCOCC1)[C@@H]1C[C@@H]2CCN(Cc3ccco3)C[C@H]2O1`, 2.74%.
Under `C=C(C)CN1CCC(C(=O)c2cc(F)ccc2F)CC1` stands 5.03%; under `CC(=O)NCC1CCN(C(=O)c2ccc(Sc3ccccn3)cc2)CC1`, 14.4%; under `CCN(CC1CCOC1)C(=O)NCc1nnc2n1CCCCC2` (stereo not drawn), 34.4%.
Consider `O=C(c1n[nH]c(=O)c2ccccc12)N1CCCC1Cn1cccn1` (stereo not drawn), for which the INHIBITION is listed as 45.9%.
Regarding `CS(=O)(=O)N1CCC2(CN(C(=O)c3cccnc3)C2)C1`, the INHIBITION stood at 33.5%.
Under `CCOC(=O)Cn1ccc(O)c(Cc2ccc(Cl)cc2Cl)c1=O` stands 1.95%.
Next, `COc1ccc(CCCC(=O)N2C[C@H](C3CC3)[C@@H](N(C)C)C2)cc1`: 6.28%; `O=C(NCC1(O)CCSCC1)c1ccoc1`: -2.04%; `CC(C)n1cnnc1CN(C)C(=O)C1CCCN(CC(N)=O)C1` (stereo not drawn): 4.25%.
Under `OC1(CN2CCCC2)COCCN(c2nnc(-c3ccccc3)s2)C1` (stereo not drawn) stands 26.6%; under `Cn1ccnc1CN1CCC(F)(F)C2(CCN(c3cccnc3)C2)C1` (stereo not drawn), 31.2%; under `O=C(Cc1ccc(Cl)s1)Nc1ccc2c(c1)C(=O)NC2=O`, -97.9%.
For `CC(c1cccc(S(N)(=O)=O)c1)N(C)CCOc1ccccc1` (stereo not drawn), the INHIBITION is 22.3%.
As for `CC(C)Cc1cc(NC(=O)c2ccc3[nH]nnc3c2)n(C)n1`, the INHIBITION is 1.45%.
Under `CCc1nnc2n1CCN(C(=O)CN(C)Cc1ccccc1)C2` stands 20.1%.
`CN(c1ncc(S(N)(=O)=O)s1)C1CCc2ccccc2C1` (stereo not drawn): the INHIBITION came out at 65.6%.
Under `CCOC(=O)N1CC(=O)N(CCc2ccccc2)CC(O)C1` (stereo not drawn) stands 28.3%; under `CN(Cc1ccccc1)CC(C)(C)NC(=O)c1cnns1`, 25.3%.
Under `CC(C)C1CN(S(C)(=O)=O)CCCN1Cc1ccc(F)cc1` (stereo not drawn) stands 24.3%.
Next, `CC(C)(C)NCc1ccc(OCc2ccc3c(c2)OCCO3)cc1`: -47.8%; `O=C(NCC1CCC1)c1ccnc(-n2ccnc2)c1`: -13.6%; `O=C(Cc1cccnc1)N1C[C@H]2CC[C@@H](C1)N(Cc1ccccc1)C2=O`: 40.4%.
As for `Cc1nnc(NC(=O)NCc2ccc(N3CCNC(=O)C3)cc2)s1`, the INHIBITION was determined as 14.7%.
Next, `O=C(O)c1ccccc1-c1ccc(CNC(=O)C2CCOCC2)cc1`: 56.6%; `CC(C)CN(CC(O)c1ccccc1)C(=O)Nc1nccs1` (stereo not drawn): -10.9%; `Cc1ccccc1CC(=O)N(C)CC1(O)CCCN(c2ccccn2)C1` (stereo not drawn): -10.5%.
Next, `Cc1nc(NC(=O)CCN2C(=O)c3ccccc3NC2C(C)C)sc1C` (stereo not drawn): 28.7%.
Next, `CCOc1ccc(NC(=O)c2cc3c([nH]c2=O)CCC3)cc1`: -29.6%.
For the compound `COc1ccc(NS(=O)(=O)c2cnc(NC(C)=O)s2)cc1`, the INHIBITION worked out at 50.7%.
Next, `CN(CCN1CCN(c2ccccc2)CC1)C(=O)Nc1ccncc1`: 73.2%.
Next, `CCc1ncc2c(n1)CN(C(=O)c1c(C)[nH]c(C(C)=O)c1C)C2`: 39.6%.
Next, `CC1CCCN(S(=O)(=O)NCc2ccccc2Cn2cncn2)C1` (stereo not drawn): 37.4%; `COCCCN1C(=O)CC[C@H]2CN(c3ccnc4ccccc34)CC[C@H]21`: 63.9%; `O=c1c2cnc(N3CCCCC3)nc2ccn1-c1ccccc1F`: -2.04%.
For `CC(C)(NCC(=O)NC(=O)NC1CC1)c1ccc2c(c1)OCO2`, the INHIBITION is recorded as 43.3%.
Next, `COc1ccccc1CCN[C@@H]1c2ccccc2C2(CCNCC2)[C@H]1O`: 88%; `O=C1NCCCC12CCN(S(=O)(=O)N1CCOCC1)C2` (stereo not drawn): -3.24%.
Under `CN1CCOC(C(=O)Nc2nc(-c3ccc4c(c3)CCC4)n[nH]2)C1` (stereo not drawn) stands 32.4%.
In the case of `COCCn1ccc2c(cnc3nc(SC)nn32)c1=O`, the INHIBITION is on record as 38.4%.
Under `CC(C)C(=O)NS(=O)(=O)c1ccc2c(c1)N(C)CCC2` stands 39.2%; under `Cc1cccc(CN2CC[C@@H]3[C@@H]2CCN3C(=O)Cc2ccsc2)n1`, 63.8%; under `CC(C)(C)C(=O)N1C[C@H](c2ccsc2)[C@H]2CN(C3CCCC3)CC[C@H]21`, 34.1%.
Next, `OCc1cnc(Nc2ccccc2)nc1`: -7.27%; `Cc1c(C(=O)NC(C)CC(=O)c2cccs2)cnn1C` (stereo not drawn): 40.6%.
Next, `O=C(Cn1nnn(-c2cccs2)c1=O)NCC1CCOC1` (stereo not drawn): 13.7%; `NS(=O)(=O)NCc1cc(-c2ccc(C(F)(F)F)cc2)n[nH]1`: 57.5%; `Cc1cnc(C(=O)N2CCCC(n3nc(C)nc3C)C2)cn1` (stereo not drawn): 7.12%.
On to `Cc1cccc(C(=O)N2CC(Cc3nccc4ccn(C)c34)C2)n1`, for which the INHIBITION is -23.8%.
For `CCN(CC1CCCO1)S(=O)(=O)c1cc(NC(C)=O)ccc1C` (stereo not drawn), the INHIBITION worked out at 47.7%.
Under `Clc1ccccc1-c1cc(CNc2ncnc3c2CCNCC3)no1` stands 88.2%.
Under `CCOc1ccc(S(=O)(=O)NC(=O)CC2CCCO2)cc1` (stereo not drawn) stands -4.94%; under `O=C(c1ccc(Cl)cc1)N1CCC(N2CCCCC2=O)CC1`, 27.5%.
Next, `CC(Cn1cccn1)NC(=O)NCc1ccc(OC2CCCC2)nc1` (stereo not drawn): 54.4%; `c1ccn(Cc2nnc3n2CCCN(Cc2ccoc2)C3)c1`: -13.1%; `O=C1CC2(CCN(Cc3ncc[nH]3)CC2)CN1Cc1cc(F)cc(F)c1`: -6.05%.
For `CN(C)CC(C)(C)Cn1cnc(-c2ccccc2)c1-c1ccncc1`, the INHIBITION is recorded as -18.1%.
Under `CNC(=O)CN1CCCC12CCN(C(=O)c1ccc(F)cc1)CC2` stands 42.4%.
Next, `OC[C@@H]1CCCN1c1ccc(-c2nc(CCc3ccccc3)no2)cn1`: 43.9%; `CC(C)(O)CN1CCC(=O)N(Cc2ccco2)Cc2cc(F)ccc21`: -17.1%.
Under `CCc1nc(CN(C)C2CCN(Cc3nnc(C4CCC4)o3)C2)no1` (stereo not drawn) stands 21.5%; under `c1cnnc(N2CCCC2CNCc2cscn2)c1` (stereo not drawn), -56.1835%; under `COCCN1C(=O)CC(c2cccnc2)C12CCN(C(=O)C1CC1)CC2` (stereo not drawn), 24%.
Regarding `O=S1(=O)COCCN1Cc1ccc(F)c(F)c1`, the INHIBITION is on record as 29.9%.
Under `Cn1c(=O)oc2cc(S(=O)(=O)N3CCC(c4ccccc4)C3)c(Cl)cc21` (stereo not drawn) stands 55%; under `CN(Cc1ccc(F)cc1)C(=O)CN1CCCC(Cn2cncn2)C1` (stereo not drawn), 11.6%.
Turning to `COc1ccc(S(=O)(=O)C(F)(F)F)cc1NC(=O)CSCC#N`, the INHIBITION is given as 48.3%.
